The results in this text go back to PubChem BioAssay (NCI).

Molecules are shown by their SMILES. Compounds without any hit were thinned out: in the full panel of roughly 83,000, 20% have a hit.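 Note: values are percent growth. 100 is the growth of untreated cells, values between 100 and 0 indicate rising inhibition; between -100 and 0 indicates cell death.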 A number with no mark means an inactive call. Activity calls are given as the source filed them. The calls were made as follows: active = growth percent below 10; inactive = the rest.

Test in all cases: NCI-60 one-dose screen, 48 h (100 = growth as untreated, 0 = no growth, -100 = all killed)
For one test, the system named is SK-MEL-2 melanoma. The note with it: 10 µM unless noted.
The subject of another test is SN12C renal. The note with it: 10 µM unless noted.
The test system of the next test is UO-31 renal. As to conditions: 10 µM unless noted.
The subject of a further test is TK-10 renal. The note with it: 10 µM unless noted.
Another test deals with ACHN renal. As to conditions: 10 µM unless noted.
A further test relates to CAKI-1 renal. The note with it: 10 µM unless noted.
The next test concerns A498 renal. As to conditions: 10 µM unless noted.
In another test the test system is MOLT-4 leukemia. The note with it: 10 µM unless noted.
A further test has as its system SR leukemia. The note with it: 10 µM unless noted.
Another test deals with RPMI-8226 leukemia. As to conditions: 10 µM unless noted.
In the next test the test system is OVCAR-8 ovarian. The note with it: 10 µM unless noted.
The test system of the next test is OVCAR-5 ovarian. The note with it: 10 µM unless noted.
Another test deals with OVCAR-4 ovarian. The note with it: 10 µM unless noted.
The next test deals with SK-OV-3 ovarian. As to conditions: 10 µM unless noted.
The subject of a further test is IGROV1 ovarian. The note with it: 10 µM unless noted.
The next test relates to OVCAR-3 ovarian. The note with it: 10 µM unless noted.
The subject of the next test is CCRF-CEM leukemia. The note with it: 10 µM unless noted.
The next test deals with HS 578T breast. The note with it: 10 µM.
For a further test, the system named is NCI/ADR-RES ovarian. The note with it: 10 µM unless noted.

`CCN(CC)CCCC(C)N/C(c1cccc(OC)c1)=c1\c(=O)[nH]n(-c2c3ccccc3nc3ccccc23)c(=O)\c1=C(/NC(C)CCCN(CC)CC)c1cccc(OC)c1` (stereo not given): the growth with SK-MEL-2 melanoma was -75.2% (active); in the test with SN12C renal, 5.78% (active); in the test on UO-31 renal, -48.5% (active); in the test with TK-10 renal, -23% (active); with ACHN renal, -61.8% (active); in the test with CAKI-1 renal, 1.65% (active). The growth was -85.9% (active) in the test with A498 renal; -22.7% (active) in the test on MOLT-4 leukemia; 0.449% (active) in the test with SR leukemia; -37.3% (active) in the test on RPMI-8226 leukemia; -7.7% (active) in the test with OVCAR-8 ovarian; 1.41% (active) in the test on OVCAR-5 ovarian. For the same molecule, the growth in the test with OVCAR-4 ovarian is -48.1% (active); with SK-OV-3 ovarian it was -10.1% (active); in the test on IGROV1 ovarian it was -6.96% (active); in the test on OVCAR-3 ovarian, -36.6% (active).

For the molecule `CC1=C(C(=O)Nc2ccc(F)cc2)C(c2ccc(C)cc2)C2=C(CC(C)(C)CC2=O)N1` (stereo not given), the growth with SK-MEL-2 melanoma is 110%; in the test on SN12C renal, 97%; in the test on UO-31 renal, 63.2%; in the test with TK-10 renal, 109%; with ACHN renal, 94.7%; with CAKI-1 renal it was 69.6%. For the same molecule, the growth with CCRF-CEM leukemia is 82.8%; in the test on MOLT-4 leukemia, 85%; in the test on RPMI-8226 leukemia it was 99.2%; with OVCAR-8 ovarian, 98.3%; with OVCAR-5 ovarian it was 93.1%; in the test with OVCAR-4 ovarian it was 90.8%. Moreover, the growth with SK-OV-3 ovarian was 100%; in the test on IGROV1 ovarian it was 104%; in the test on OVCAR-3 ovarian, 92.7%; in the test with HS 578T breast, 77.4%; in the test with NCI/ADR-RES ovarian, 89.9%.

Turning to `COc1ccc(-c2nc(-c3cc(OC)cc(OC)c3)[nH]c2-c2ccc(OC)cc2)cc1`, the growth in the test with SK-MEL-2 melanoma is 29.4%; in the test with SN12C renal it was 70.6%; with UO-31 renal, 36.1%; in the test with TK-10 renal, 62.2%; with ACHN renal it was 41.3%; in the test on CAKI-1 renal, 44.5%. Moreover, the growth in the test with CCRF-CEM leukemia was 11.1%; in the test on MOLT-4 leukemia, 14.2%; with SR leukemia, 25.3%; in the test with RPMI-8226 leukemia it was -11.6% (active); in the test on OVCAR-8 ovarian it was 58.1%; in the test on OVCAR-5 ovarian, 77.7%. In addition, the growth with OVCAR-4 ovarian is 59.7%; with SK-OV-3 ovarian, 85.6%; with IGROV1 ovarian, 71.7%; with OVCAR-3 ovarian it was 45.3%; in the test on HS 578T breast it was 81.5%; in the test on NCI/ADR-RES ovarian, 53.9%.

With `CC1=NC(c2ccc(Cl)cc2)C2=C(N1)/C(=C/c1ccc(Cl)cc1)CCC2` (stereo not given), the growth was 98.4% in the test with SK-MEL-2 melanoma; 102% in the test with SN12C renal; 78.5% with UO-31 renal; 129% with TK-10 renal; 102% with ACHN renal; 94.7% in the test with CAKI-1 renal. Moreover, the growth is 102% in the test with A498 renal; 78.8% in the test with CCRF-CEM leukemia; 74.6% in the test with MOLT-4 leukemia; -1.96% (active) in the test on RPMI-8226 leukemia; 79% in the test with OVCAR-8 ovarian; 114% in the test with OVCAR-5 ovarian. Further, the growth in the test with OVCAR-4 ovarian is 83.6%; in the test on SK-OV-3 ovarian, 109%; in the test on IGROV1 ovarian it was 98.8%; with OVCAR-3 ovarian, 104%; with HS 578T breast, 97.9%; with NCI/ADR-RES ovarian it was 98%.

In the case of `Cc1cc(N=Nc2ccc(-c3ccc(N=Nc4ccc(O)c(C(=O)O)c4)cc3)cc2)c(N)c(N=Nc2ccc(C(=O)O)cc2)c1N`, the growth in the test with SK-MEL-2 melanoma was 91.8%; in the test with SN12C renal, 91%; in the test on UO-31 renal, 76.9%; in the test with TK-10 renal it was 134%; in the test with ACHN renal, 80.3%; in the test on CAKI-1 renal, 86%. Besides, the growth with A498 renal is 101%; with MOLT-4 leukemia, 90.1%; in the test with SR leukemia, 75.9%; in the test with RPMI-8226 leukemia it was 67.1%; with OVCAR-8 ovarian it was 90.8%; in the test on OVCAR-5 ovarian, 100%. The growth with OVCAR-4 ovarian is 97.1%; in the test on SK-OV-3 ovarian, 103%; in the test with IGROV1 ovarian, 83.3%; in the test with OVCAR-3 ovarian, 93.1%; with NCI/ADR-RES ovarian, 97.7%.

Turning to `COc1ccc2nc(C)cc(Nc3ccccc3O)c2c1`, the growth in the test on SK-MEL-2 melanoma was 67.7%; in the test with SN12C renal, -22.9% (active); with UO-31 renal it was -56.1% (active); in the test on TK-10 renal, 21.2%; in the test with ACHN renal, -38.9% (active); in the test with CAKI-1 renal it was -0.0846% (active). Further, the growth in the test with A498 renal was 89.8%; with CCRF-CEM leukemia it was 50.7%; with MOLT-4 leukemia, 87.7%; with SR leukemia it was -32.8% (active); with RPMI-8226 leukemia, 25%; in the test on OVCAR-8 ovarian, 32.6%. Moreover, the growth in the test with OVCAR-4 ovarian was -76.1% (active); in the test on SK-OV-3 ovarian it was -41.5% (active); with IGROV1 ovarian it was 44.9%; with OVCAR-3 ovarian, -35.5% (active); in the test on HS 578T breast, -3.7% (active); in the test on NCI/ADR-RES ovarian, 46.9%.

In the case of `CCCCCCCCCCCCCC[N+](C)(C)CCCCCCCCCCCCCC`, the growth in the test on SK-MEL-2 melanoma is 67.6%; with SN12C renal, 67.6%; with UO-31 renal it was 78%; in the test on TK-10 renal it was 48.3%; in the test with ACHN renal, 57.1%; with CAKI-1 renal it was 51.6%. In addition, the growth in the test on A498 renal was 102%; in the test with MOLT-4 leukemia, 51.2%; in the test on SR leukemia, 35.7%; in the test with RPMI-8226 leukemia, 12.6%; in the test on OVCAR-8 ovarian, 49.6%; in the test on OVCAR-5 ovarian, 79.9%. The growth was 62% in the test on OVCAR-4 ovarian; 85.5% in the test on SK-OV-3 ovarian; 9.59% (active) in the test with IGROV1 ovarian; 87.5% in the test on OVCAR-3 ovarian; 104% in the test on NCI/ADR-RES ovarian.

Regarding `N#CC1=C(N)Oc2nc[nH]c(=O)c2C1c1cccs1` (stereo not given), the growth was 113% in the test with SK-MEL-2 melanoma; 105% in the test with SN12C renal; 97.1% in the test on UO-31 renal; 105% with TK-10 renal; 101% in the test on ACHN renal; 94.9% in the test on CAKI-1 renal. Besides, the growth is 95% in the test with CCRF-CEM leukemia; 94.3% in the test on MOLT-4 leukemia; 92% in the test on SR leukemia; 100% in the test on RPMI-8226 leukemia; 98.3% in the test on OVCAR-8 ovarian; 100% in the test with OVCAR-5 ovarian. Further, the growth is 90.9% with OVCAR-4 ovarian; 105% in the test with SK-OV-3 ovarian; 111% with IGROV1 ovarian; 108% in the test with OVCAR-3 ovarian; 112% in the test on HS 578T breast; 113% in the test on NCI/ADR-RES ovarian.

Consider `Nc1c(C(=O)Nc2cccc(Cl)c2)sc2ncc(Br)cc12`, for which the growth with SK-MEL-2 melanoma is 89.6%; with SN12C renal it was 82%; in the test on UO-31 renal it was 62.2%; in the test with TK-10 renal, 57.9%; in the test with ACHN renal, 11.4%; in the test on CAKI-1 renal it was 90.6%. Also, the growth was 96.5% in the test on A498 renal; 87.4% in the test with MOLT-4 leukemia; 71.7% in the test on SR leukemia; 71.3% in the test with RPMI-8226 leukemia; 87.1% with OVCAR-8 ovarian; 84.1% with OVCAR-5 ovarian. In addition, the growth in the test on OVCAR-4 ovarian is 9.2% (active); with SK-OV-3 ovarian, 61%; in the test with IGROV1 ovarian, 70%; with OVCAR-3 ovarian it was 54.5%.
